From PubChem BioAssay (EPA / NIEHS) come the findings set out here.

Records with an inconclusive call do not appear. Active and inactive are the calls of the source. How the source made its calls, unless noted: active means hit-call score of the fitted dose curve at least 0.9, where 1 is the maximum; inactive means score below 0.9.

Experiment [1] is described as follows: ACEA_ER_80hr: ACEA Biosciences xCELLigence Real-Time Cell Analysis on Estrogen Receptor Agonism for Proliferation (AID 2282667; active means hit-call score of the fitted dose curve at least 0.9, where 1 is the maximum). Conditions: T47D proliferation, impedance (xCELLigence), 80 h. Put shortly: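 Real-time impedance growth kinetics of human T-47D breast cells read 80 h after dosing, gain-of-signal fitted relative to DMSO. Compounds: 1:4 serial series, top final concentration 100 uM, n = 2.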

Experiment [2] in a line: ATG_CRE_CIS: Attagene CIS-FACTORIAL HepG2 Assay for human cAMP Responsive Element (CRE) binding protein 3 (AID 2282926). Conditions: HepG2 CRE cis-reporter, Attagene multiplexed mRNA; actives raise or lower the signal. A digest of the protocol:
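Multiplexed transcription-unit reporters transfected into HepG2; 24 h dosing; RT-PCR/capillary electrophoresis fluorescence read-out; bidirectional fit vs DMSO.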

Experiment [3] has as its target CCAAT/enhancer-binding protein beta (Homo sapiens) (UniProt P17676). Put plainly: ATG_C_EBP_CIS: Attagene CIS-FACTORIAL HepG2 Assay for human CCAAT/Enhancer Binding Protein (C/EBP) beta (AID 2282927). Conditions: HepG2 Attagene cis-factorial transcription factor reporter; actives raise or lower the signal. Put shortly: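 Endogenous C/EBPb-driven reporter transcripts measured in transfected human HepG2 cells at 24 h via RT-PCR and capillary electrophoresis of labelled fragments. Activity fitted in both directions relative to DMSO baseline.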

Experiment [4] in a line: ATG_CMV_CIS: Attagene CIS-FACTORIAL HepG2 Assay for human CMV (Internal Marker) (AID 2282928).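 Further: endpoint acts as a background internal control marker rather than a target.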 As to conditions: HepG2 CMV promoter reporter, transcription factor profiling; actives raise or lower the signal. Put shortly: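 Cell system: HepG2, transiently transfected multiple reporter units under cis promoters. Exposure: 24 h. Detection: RT-PCR, FAM labeling, HpaI digestion, capillary electrophoresis. Analysis: bidirectional, DMSO baseline.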

Experiment [5] is described as follows: ATG_DR4_LXR_CIS: Attagene CIS-FACTORIAL HepG2 Assay for human Liver X Receptor (LXR), DR4 submotif (AID 2282929). Conditions: HepG2 Attagene DR4 cis-reporter, mRNA transcription; actives raise or lower the signal. A digest of the protocol: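 The endpoint is DR4-element-driven reporter transcripts after 24 h chemical exposure of transfected HepG2 cells. These were measured via RT-PCR and capillary electrophoresis, and gain or loss of signal was fitted relative to DMSO controls.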

Experiment [6] has as its target Aryl hydrocarbon receptor (Homo sapiens) (UniProt P35869). Put plainly: ATG_Ahr_CIS: Attagene CIS-FACTORIAL HepG2 Assay for human Aryl Hydrocarbon Receptor (Ahr) (AID 2282930). Conditions: HepG2 AhR cis-factorial reporter transcription; actives raise or lower the signal. A digest of the protocol: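 Reporter mRNA levels, quantified by RT-PCR and fluorescent capillary electrophoresis, reflect endogenous AhR transcriptional activity in HepG2 cells carrying transfected cis-promoter reporter constructs. Readout at 24 h post-dose; gain or loss fitted against DMSO baseline.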

The nature of experiment [7]: ATG_AP_1_CIS: Attagene CIS-FACTORIAL HepG2 Assay for human Activator Protein 1 (AP-1) (AID 2282931). Conditions: HepG2 Attagene cis-factorial AP-1 reporter mRNA; actives raise or lower the signal. Put shortly: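 Readout is reporter transcript level from endogenous transcription factor activity, quantified by RT-PCR with fluorescent primer extension and capillary electrophoresis. Transiently transfected HepG2 cells, 24 h exposure. Curves fitted both directions versus DMSO.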

Experiment [8] is described as follows: ATG_AP_2_CIS: Attagene CIS-FACTORIAL HepG2 Assay for human Activator Protein 2 (AP-2) (AID 2282932). Conditions: HepG2 AP-2 cis-reporter, Attagene transcription factor profiling; actives raise or lower the signal. Put shortly: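 Step one: transient transfection of HepG2 with reporter transcription units. Step two: 24 h chemical exposure. Step three: RNA extraction, RT-PCR, labelled fragment analysis by capillary electrophoresis; DMSO serves as baseline.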

Experiment [9] is described as follows: ATG_BRE_CIS: Attagene CIS-FACTORIAL HepG2 Assay for human Bone Morphogenetic Protein (BMP) Response Element (BRE) (AID 2282933). As to conditions: HepG2 BMP response element reporter, Attagene transcription factor profiling; actives raise or lower the signal. A digest of the protocol: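 Endogenous transcription factor activity read in transiently transfected HepG2 cells after 24 h chemical exposure. Bidirectional curve fitting against DMSO; readout is reporter transcript level by RT-PCR with capillary electrophoresis of labelled products.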

In experiment [10] the target is Transcription factor E2F1 (Homo sapiens) (UniProt Q01094). Put plainly: ATG_E2F_CIS: Attagene CIS-FACTORIAL HepG2 Assay for human E2F Transcription Factor 1 (AID 2282935). As to conditions: HepG2 Attagene cis-reporter, E2F reporter RNA transcripts; actives raise or lower the signal. Put shortly:
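Total RNA from 24 h-treated, reporter-transfected HepG2 cells undergoes DNase I treatment, oligo(dT) reverse transcription, PCR and 6-FAM primer extension before capillary electrophoresis.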

Experiment [11] is described as follows: ATG_E_Box_CIS: Attagene CIS-FACTORIAL HepG2 Assay for human Enhancer Box (E-box) (AID 2282936). Conditions: HepG2 E-box cis-reporter transcription, actives raise or lower the signal. Put shortly:
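DMSO served as negative control and baseline for bidirectional fitting. Human hepatoma HepG2 cells, transiently transfected with cis-reporter constructs, were dosed 24 h; reporter mRNA read by RT-PCR and capillary electrophoresis.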

A short description of experiment [12]: ATG_M_61_CIS: Attagene CIS-FACTORIAL HepG2 Assay for M61 Transcription Factor (Internal Marker) (AID 2282937). As to conditions: HepG2 Attagene CIS-FACTORIAL M61 internal marker reporter; actives raise or lower the signal. A digest of the protocol: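 Readout is reporter mRNA by RT-PCR, fluorescent primer extension and capillary electrophoresis, with gain or loss fitted relative to DMSO. Transfected HepG2 cells carrying endogenous-TF-driven cis reporters were exposed to chemicals for 24 hours.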

Experiment [13] is described as follows: ATG_EGR_CIS: Attagene CIS-FACTORIAL HepG2 Assay for human Early Growth Response 1 (EGR1) (AID 2282938). Conditions: HepG2 Attagene CIS-FACTORIAL EGR reporter mRNA; actives raise or lower the signal. A digest of the protocol: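 After 24 h compound exposure, RNA from reporter-transfected HepG2 cells was reverse-transcribed, PCR-amplified, fluorescently labelled and resolved by capillary electrophoresis. EGR1 reporter transcript changes, up or down, were fitted against DMSO, reflecting endogenous transcription-factor activity.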

Experiment [14] in a line: ATG_M_19_CIS: Attagene CIS-FACTORIAL HepG2 Assay for M19 Transcription Factor (Internal Marker) (AID 2282939). As to conditions: HepG2 Attagene CIS-FACTORIAL M19 internal marker reporter; actives raise or lower the signal. Put shortly:
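Internal marker readout, fitted in both directions against DMSO, from HepG2 cells carrying transfected cis-element reporter constructs; RT-PCR and capillary electrophoresis of reporter mRNA after 24 h exposure.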

Experiment [15] can be described thus: ATG_ERE_CIS: Attagene CIS-FACTORIAL HepG2 Assay for Estrogen Response Element (ERE) (AID 2282940). As to conditions: HepG2 ERE cis-reporter, Attagene RNA transcript; actives raise or lower the signal. A digest of the protocol:
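After 24 h compound treatment, RNA from transfected HepG2 cells was reverse-transcribed, reporter cDNA PCR-amplified, FAM-labelled, HpaI-cut and resolved by capillary electrophoresis. ERE-driven cis reporter transcripts reflect endogenous factors; gain or loss scored against DMSO.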

Experiment [16] can be described thus: ATG_Ets_CIS: Attagene CIS-FACTORIAL HepG2 Assay for human Erythroblast Transformation Specific (ETS) (AID 2282941). Conditions: HepG2 ETS cis-reporter transcription, actives raise or lower the signal. Put shortly: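 After transient cis-reporter transfection, HepG2 cells receive test chemical for 24 h. Reporter mRNA levels, measured by RT-PCR and capillary electrophoresis fluorescence, are analysed bidirectionally relative to the DMSO baseline.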

In experiment [17] the target is Hepatocyte nuclear factor 3-beta (Homo sapiens) (UniProt Q9Y261). Put plainly: ATG_FoxA2_CIS: Attagene CIS-FACTORIAL HepG2 Assay for human Forkhead box A2 (FOXA2) (AID 2282942). As to conditions: HepG2 cis-reporter transcription factor activity, 24 h; actives raise or lower the signal. Put shortly: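 Endogenous transcription factor activity is captured via cis-element-driven reporter transcripts in transfected HepG2. Total RNA taken at 24 h post-dosing; labelled RT-PCR products resolved by capillary electrophoresis. Gain or loss fitted versus DMSO.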
Chain of Hepatocyte nuclear factor 3-beta (Homo sapiens) (Q9Y261 whole entry, looked up): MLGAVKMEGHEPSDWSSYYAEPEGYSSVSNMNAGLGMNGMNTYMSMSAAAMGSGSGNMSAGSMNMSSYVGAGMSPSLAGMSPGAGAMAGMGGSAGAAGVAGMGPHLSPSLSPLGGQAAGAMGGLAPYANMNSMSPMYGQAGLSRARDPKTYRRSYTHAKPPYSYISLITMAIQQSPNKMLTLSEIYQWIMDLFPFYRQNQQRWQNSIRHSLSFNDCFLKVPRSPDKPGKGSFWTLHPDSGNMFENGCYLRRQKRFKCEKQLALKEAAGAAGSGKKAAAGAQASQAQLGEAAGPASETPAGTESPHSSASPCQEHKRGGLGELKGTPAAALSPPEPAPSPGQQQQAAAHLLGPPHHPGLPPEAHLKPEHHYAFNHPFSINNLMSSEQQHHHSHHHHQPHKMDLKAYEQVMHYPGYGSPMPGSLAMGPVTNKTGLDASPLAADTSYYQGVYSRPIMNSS

A short description of experiment [18]: ATG_FoxO_CIS: Attagene CIS-FACTORIAL HepG2 Assay for human Forkhead box O (FoxO) (AID 2282943). Conditions: HepG2 Attagene cis-reporter, FoxO element, mRNA; actives raise or lower the signal. A digest of the protocol: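 Endogenous transcription factor activity read from multiplexed cis-promoter reporter transcripts in transiently transfected HepG2, 24 h after dosing. Reporter RNA measured via RT-PCR plus capillary electrophoresis of FAM-labeled products; gain or loss relative to DMSO.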

The nature of experiment [19]: ATG_GATA_CIS: Attagene CIS-FACTORIAL HepG2 Assay for human GATA Binding Protein (AID 2282944). As to conditions: HepG2 GATA cis-element reporter, Attagene multiplex mRNA; actives raise or lower the signal. Put shortly: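 Reporter transcripts from a GATA cis-regulated unit, among multiplexed reporters in transfected HepG2 cells, were measured by RT-PCR with capillary electrophoresis after 24 h dosing. Induction or loss scored relative to DMSO.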

For experiment [20], the target named is Retinoic acid receptor alpha (Homo sapiens) (UniProt P10276). Put plainly: ATG_DR5_RAR_CIS: Attagene CIS-FACTORIAL HepG2 Assay for human Retinoic Acid Receptor Alpha (RARE), DR5 submotif (AID 2282934). As to conditions: HepG2 Attagene cis-factorial RARE DR5 reporter, mRNA; actives raise or lower the signal. A digest of the protocol:
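Reporter transcripts from a DR5-regulated unit, measured via RT-PCR plus capillary electrophoresis, reflect endogenous RAR activity in transiently transfected human HepG2 liver cells. Exposure lasted 24 h; gain or loss of signal scored against DMSO.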

Chain of Transcription factor E2F1 (Homo sapiens) (Q01094 whole entry, looked up): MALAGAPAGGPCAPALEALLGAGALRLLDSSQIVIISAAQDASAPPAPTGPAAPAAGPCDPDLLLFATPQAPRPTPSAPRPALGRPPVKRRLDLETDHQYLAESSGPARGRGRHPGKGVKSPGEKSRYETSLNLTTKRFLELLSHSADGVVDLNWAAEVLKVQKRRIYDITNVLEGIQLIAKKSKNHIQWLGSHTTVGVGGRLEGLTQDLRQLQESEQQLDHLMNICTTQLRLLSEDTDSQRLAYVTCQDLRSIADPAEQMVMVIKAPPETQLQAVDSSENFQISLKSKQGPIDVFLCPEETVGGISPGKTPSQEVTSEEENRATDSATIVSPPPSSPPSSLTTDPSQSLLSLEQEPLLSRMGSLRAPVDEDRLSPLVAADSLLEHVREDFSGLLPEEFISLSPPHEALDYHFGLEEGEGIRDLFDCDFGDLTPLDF
Chain of CCAAT/enhancer-binding protein beta (Homo sapiens) (P17676 whole entry, looked up, the tested form may be a part): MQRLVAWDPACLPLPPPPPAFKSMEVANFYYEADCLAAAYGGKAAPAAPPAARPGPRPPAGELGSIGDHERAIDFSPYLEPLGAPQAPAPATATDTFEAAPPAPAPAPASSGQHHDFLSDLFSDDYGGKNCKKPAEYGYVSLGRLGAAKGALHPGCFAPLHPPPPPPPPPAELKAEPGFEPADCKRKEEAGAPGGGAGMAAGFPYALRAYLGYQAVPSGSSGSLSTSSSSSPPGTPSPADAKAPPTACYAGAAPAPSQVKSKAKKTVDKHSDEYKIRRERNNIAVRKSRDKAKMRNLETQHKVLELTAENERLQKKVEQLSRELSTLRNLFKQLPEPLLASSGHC
Chain of Aryl hydrocarbon receptor (Homo sapiens) (P35869 whole entry, looked up): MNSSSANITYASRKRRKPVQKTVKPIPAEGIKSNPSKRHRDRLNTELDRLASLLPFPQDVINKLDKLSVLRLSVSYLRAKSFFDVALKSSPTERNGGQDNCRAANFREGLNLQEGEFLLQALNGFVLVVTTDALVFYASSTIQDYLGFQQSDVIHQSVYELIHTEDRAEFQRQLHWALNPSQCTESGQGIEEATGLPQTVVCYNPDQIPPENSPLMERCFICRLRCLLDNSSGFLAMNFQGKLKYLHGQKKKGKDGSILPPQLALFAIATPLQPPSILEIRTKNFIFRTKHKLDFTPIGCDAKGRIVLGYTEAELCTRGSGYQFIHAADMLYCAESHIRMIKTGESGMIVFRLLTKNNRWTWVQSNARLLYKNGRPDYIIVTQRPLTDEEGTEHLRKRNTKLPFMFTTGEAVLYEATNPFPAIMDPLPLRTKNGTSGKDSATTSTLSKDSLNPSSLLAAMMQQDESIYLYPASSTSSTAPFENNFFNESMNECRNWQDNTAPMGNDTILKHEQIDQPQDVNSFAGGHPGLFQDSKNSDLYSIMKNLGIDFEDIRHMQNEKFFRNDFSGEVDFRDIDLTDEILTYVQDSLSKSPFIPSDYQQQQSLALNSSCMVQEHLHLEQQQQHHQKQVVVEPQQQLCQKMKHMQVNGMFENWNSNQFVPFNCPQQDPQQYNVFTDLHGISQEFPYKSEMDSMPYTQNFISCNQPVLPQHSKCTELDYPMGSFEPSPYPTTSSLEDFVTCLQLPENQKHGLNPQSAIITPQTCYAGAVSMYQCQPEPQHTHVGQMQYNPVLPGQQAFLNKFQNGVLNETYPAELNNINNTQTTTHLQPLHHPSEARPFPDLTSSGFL
Chain of Retinoic acid receptor alpha (Homo sapiens) (P10276 whole entry, looked up): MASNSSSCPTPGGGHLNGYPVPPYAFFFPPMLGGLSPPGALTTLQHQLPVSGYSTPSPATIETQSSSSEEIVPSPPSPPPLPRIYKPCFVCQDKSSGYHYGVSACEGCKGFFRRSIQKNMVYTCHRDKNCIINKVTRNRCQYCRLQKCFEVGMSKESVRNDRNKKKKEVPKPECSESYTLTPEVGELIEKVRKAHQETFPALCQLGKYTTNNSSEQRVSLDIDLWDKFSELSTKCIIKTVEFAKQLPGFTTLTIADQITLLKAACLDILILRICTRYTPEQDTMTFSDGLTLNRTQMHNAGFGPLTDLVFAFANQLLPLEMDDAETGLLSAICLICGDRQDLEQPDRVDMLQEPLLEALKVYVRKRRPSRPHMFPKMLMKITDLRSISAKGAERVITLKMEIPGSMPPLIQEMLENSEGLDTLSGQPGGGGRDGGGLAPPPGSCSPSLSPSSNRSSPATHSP

For `O=C(Cl)c1c(Cl)c(Cl)c(C(=O)Cl)c(Cl)c1Cl`, the molecule was called inactive in experiment [1], in experiment [2], in [3], in experiment [4], in experiment [5] and in experiment [6]. Moreover, the molecule was called inactive in experiment [7], in experiment [8], in experiment [9], in [10], in [11] and in experiment [12]. Further, the call in experiment [13], in [14], in experiment [15], in experiment [16], in experiment [17] and in experiment [18] was inactive. Moreover, in experiment [19], the outcome was inactive.
Usually AC50 stands for the midpoint of the concentration-response curve, whichever way the signal moves. With `O=C(Oc1ccccc1)c1ccccc1C(=O)Oc1ccccc1`, the result in [1], in [2], in experiment [3], in [4], in experiment [5] and in experiment [6] was inactive. Further, the molecule was called inactive in [8], in experiment [20], in [10], in experiment [11], in [12] and in experiment [13]. For the same molecule, the molecule was called inactive in experiment [14], in experiment [15], in [16], in experiment [17], in [18] and in [19]. Moreover, in [7], the concentration at half-maximal activity (AC50) was 46.3 µM (active).
Take `C=CC(=O)O[C@H]1C[C@@H]2CC[C@@]1(C)C2(C)C`: the result in experiment [1], in experiment [3], in [4], in [5], in experiment [6] and in experiment [9] was inactive. In addition, the result in [10], in [12], in experiment [16], in experiment [17] and in experiment [19] was inactive. Besides, the half-maximal activity concentration (AC50) is 180 µM (active) in experiment [2]; 75.3 µM (active) in [7]; 100 µM (active) in experiment [8]; 25.3 µM (active) in experiment [11]; 100 µM (active) in [13]; 157 µM (active) in experiment [14]. In addition, the AC50 in experiment [15] was 24.9 µM (active).
In the case of `CC(CCC(=O)O)(c1ccc(O)cc1)c1ccc(O)cc1`, the AC50 in experiment [1] is 13.4 µM (active); in experiment [15] it was 50.4 µM (active). Besides, the molecule was classed as inactive in experiment [2], in [3], in experiment [4], in experiment [5], in [6] and in experiment [7]. Besides, the molecule was called inactive in [8], in [20], in [10], in experiment [11], in [12] and in experiment [13]. The result in experiment [14], in experiment [16], in [17] and in [19] was inactive.
